# Screening data (PubChem)
# Most compounds without a hit are left out; they make up all but 19% or so of the library.
# HT1080 IDH1KD tx = kills HT-1080 cells with IDH1 knockdown. HT-1080 IDH1 knockdown viability, ATP luminescence, 48 h. Potency, µM (top dose mostly 46.1 µM), without a hit: top-dose activity, negative = toxicity, hits mostly cytotoxic. 2% of 360,000 active. AID 686971;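 also: potency is read from the fitted curve at half-maximal effect; 0% = DMSO wells and -100% = cell-free medium wells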
#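 In this qHTS, HT-1080 cells depleted of IDH1 are exposed for 48 h at 37 °C to compound titrations. Toxicity is scored from CellTiter-Glo luminescence, with DMSO as full viability and medium alone as none.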
# DT40 TDP1 no CPT = qHTS for Inhibitors of human tyrosyl-DNA phosphodiesterase 1 (TDP1): qHTS in cells in absence of CPT. DT40 Tdp1-/- hTDP1 cells, no CPT, ATP luminescence, 48 h. Potency, µM (doses to about 46.2 µM), without a hit: at the top dose activity change, negative = growth inhibition, most hits filed as inhibitors. 15% of 420,000 active; also: potency is read from the fitted curve at half-maximal effect; nearly all actives have a fitted effect of over 55% in size
#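 Growth kinetics read by CellTiter-Glo luminescence after ≥48 hr at 37 °C. Cells: DT40 Tdp1-/- stably carrying human TDP1, 400 per well, compound exposure in the absence of CPT (DMSO vehicle).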
# DT40 TDP1 CPT = DT40-hTDP1 cell growth loss with CPT; chicken DT40 Tdp1-/-;hTDP1 cells + 20 nM CPT, ATP luminescence, 48 h; Potency, µM (top dose mostly 46.2 µM), without a hit: at the top dose activity change, negative = growth inhibition, actives largely listed as inhibitors; 12% of 420,000 active; also: potency is read from the fitted curve at half-maximal effect; nearly all actives have a fitted effect of over 55% in size
#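 Cell growth measured by CellTiter-Glo luminescence after a minimum 48 h, 37 C compound exposure with 20 nM CPT in Tdp1-knockout DT40 cells stably expressing hTDP1, seeded 400/well; qHTS titration format.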
# HT1080NT lethal = kills 2HG-producing HT-1080-NT fibrosarcoma cells; 1.6% of 360,000 active; Potency, µM (highest dose often 46.1 µM), for the others: at the highest dose activity, negative = less viability, actives largely listed as cytotoxic; HT-1080-NT fibrosarcoma viability, CellTiter-Glo ATP luminescence, 48 h;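 also: NT is the 2HG producing partner of a matched IDH1 knockdown line; potency is read from the fitted curve at half-maximal effect; 0% = DMSO-treated cells and -100% = media-only wells without cells; nearly all actives have a fitted effect of over 55% in size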
#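 A 48-hour cytotoxicity screen used HT-1080-NT cells plated 2 hours before compound delivery. ATP-based CellTiter-Glo luminescence measured viability, normalized to DMSO and no-cell controls.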
# IL-1B inflam inh = inhibitors of inflammasome signaling (IL-1 beta secretion); THP-1 LPS/ATP IL-1B secretion, AlphaLISA, 16 h; hits give low values; activity change, % at 57.5 µM; 4.7% of 360,000 active; AID 743279; in the data active = activity change below about -50%; inconclusive = mostly about -30% to -49%
#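 THP-1 cells pretreated 1 hr with compounds (up to 57.5 uM final), then stimulated with LPS (250 ng/mL final) plus ATP (1.25 mM final); secreted IL-1B measured by AlphaLISA after 16 hr, decreased signal indicating inhibition.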
# ELG1 DNA repair = inhibitors of ELG1-dependent DNA repair in HEK293T cells; HEK293T ELG1-luciferase reporter, luminescence, 16 h; DNA damage induced by 5-fluorouridine; Potency, µM (series often up to 46.1 µM), for the others: at the top dose activity change, negative = inhibition, usual class: inhibitors; 2.3% of 330,000 active; also: potency is read from the fitted curve at half-maximal effect; nearly all actives have a fitted effect of over 55% in size
#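 Overnight (16 hr) co-exposure of 2,000 cells/well to 5-fluorouridine and compound at 37 °C preceded detection. Luciferase was quantified via ONE-Glo luminescence; loss of signal denotes inhibition.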
# Active calls of the source: *; ? = inconclusive; . = no result given; [ ] = remark or other dose. Unless noted, calls follow the shape of the dose curve; as a rule, active = well fitted curve in the direction sought with a large enough effect; inconclusive = small, poorly fitted or top-dose-only effect, or another doubt; inactive = no such curve, though single readings can be large; an effect the other way counts as inactive or inconclusive. Unless noted, % is scaled to controls: 0 for no effect and ±100 for the full control effect.
SMILES,HT1080 IDH1KD tx,DT40 TDP1 no CPT,DT40 TDP1 CPT,HT1080NT lethal,IL-1B inflam inh,ELG1 DNA repair
C=CCN(C(=O)C1CC(=O)N(C2CCCC2)C1)c1nc(-c2ccc(S(C)(=O)=O)cc2)cs1 (stereo not given),-15.3%,14.6µM*,14.6µM*,-19.2%,0.0,?
C=CCNc1nc(-c2c(C)nc3ncccn23)cs1,4.8%,-23.2%,-17.0%,17.0%,-4.5,-1.8%
CN1OC[C@@H]2CN(S(=O)(=O)c3cc(Cl)cc(Cl)c3)[C@H](c3ccc(-c4ccc(C#N)cc4)cc3)C[C@@H]21,1.2%,20.6µM*,?,8.7%,16.9,.
O=C(Nc1cccc(Cl)c1N1CCCCC1)c1ccc2c(c1)OCCO2,?,20.6µM*,?,?,-3.7,0.3%
COc1ccccc1-c1nc(SCC(=O)NCc2ccc(C)cc2)c2c(=O)n(C)c(=O)n(C)c2n1,.,-14.8%,-10.2%,.,.,.
CC1=C(C(=O)Nc2ccccc2)C(c2ccncc2)n2nc(SCc3ccccc3Cl)nc2N1 (stereo not given),.,-14.8%,-3.0%,.,.,.
CCOc1ccccc1NS(=O)(=O)c1cnc(N)nc1,.,-17.9%,2.6%,.,.,.
COc1ccc(/C=C2\SC(=Nc3ccccc3OC)NC2=O)cc1,?,?,23.1µM*,?,?,-21.4%
COc1cccc(C(=O)CSc2nnc(-c3cc(OC)c(OC)c(OC)c3)o2)c1,1.7%,20.6µM*,?,-3.2%,-3.1,20.6µM*
COC(=O)c1c(NC(=O)COC(=O)[C@@H](NS(=O)(=O)c2cccc(Cl)c2)C(C)C)sc2c1CCC2,-4.4%,?,?,-2.1%,17.2,?
Cc1ccc2[nH]c(=O)c3cc(C(=O)N(C)c4ccc(C)c(C)c4)sc3c2c1,8.6%,10.3µM*,10.3µM*,6.5%,37.2,?
N#CCCn1c(=O)cnc2cnc(N3CCOCC3)nc21,.,-13.4%,?,.,.,.
CCOC(=O)CSc1nc(C)cc(C)c1C(N)=O,8.2%,-8.7%,-2.8%,13.4%,0.0,6.9%
NC(=O)c1cccc(-c2cnc(N)c(C(=O)c3cccnc3)n2)c1,-25.2%,9.2µM*,2.31µM*,-19.5%,-95.0*,.
COc1ccc(CCNC(=O)c2ccc(Cn3c(SCc4ccccc4)nc4cccnc43)cc2)cc1,.,2.91µM*,?,.,.,.
O=C(Nc1ccc2oc(-c3cccnc3)nc2c1)c1ccc(-c2ccccc2)o1,.,9.2µM*,11.6µM*,.,.,.
CCn1c(-c2ccccc2F)nc2cc(NC(C)=O)cc(C(=O)N(C)Cc3ccccn3)c21,.,-3.1%,3.8%[9.04 µM],.,.,.
O=C(CCc1nc(-c2ccc(F)cc2)no1)Nc1cccc(C(=O)NC2CC2)c1,1.5%,16.4µM*,?,-0.5%,18.0,?
COc1ccc(NC(=O)c2c(NC(=O)CCC(=O)O)sc3c2CCCCC3)cc1,4.7%,-18.3%,-7.5%,-14.8%,39.7,4.2%
COc1ccccc1-c1c(C)nn2c(N3CCC(C)CC3)cc(C)nc12,12.4%,?,0.3%,-1.8%,-50.9*,?
CCn1c(=O)c2ccccc2n(Cc2ccccc2C)c1=O,-13.9%,?,?,-5.2%,-9.3,10.2%
CC(C)c1ccc2oc(=O)cc(CN3CCCCC3)c2c1,11.8%,23.1µM*,29.1µM*,17.8%,-2.3,25.6%
CCc1sc(N(C(=O)Cc2ccccc2)c2ccccc2F)nc1-c1ccc(C)cc1,10.5%,16.4µM*,?,4.1%,1.4,-0.9%
O=C(c1cnccn1)N1CCC2(CC1)CCN(c1ncccn1)CC2,.,-9.1%,-5.9%,.,.,.
O=S(=O)(c1ccccc1)N1CCC(c2ccncc2)CC1,.,20.6µM*,-84.8%,.,.,.
SMILES,HT1080 IDH1KD tx,DT40 TDP1 no CPT,DT40 TDP1 CPT,HT1080NT lethal,IL-1B inflam inh,ELG1 DNA repair
O=C(/C=C/c1ccco1)NCC1CCCO1 (stereo not given),7.8%,-9.8%,-9.7%,4.4%,12.7,13.9%
O=C(NCCS(=O)(=O)N1CCN(c2ccccc2F)CC1)C(c1ccccc1)c1ccccc1,.,-20.5%,-7.2%,.,.,.
O=C(c1ccncc1)N1CCN(C(=O)c2cccs2)CC1,12.2%,10.5%,5.8%,8.4%,14.0,-2.8%
CC1CCCCC1NC(=O)C1CCN(c2c3c(nc4ncnn24)CCC3)CC1 (stereo not given),12.2%,11.6µM*,-28.7%,17.6%,0.1,2.8%
COc1ccc(CCC(C)NCc2ccccc2OC)cc1 (stereo not given),-4.7%,?,25.9µM*,-0.4%,-81.6*,-4.3%
C/C(=N\NC(=O)c1cc(-c2cccc([N+](=O)[O-])c2)n[nH]1)c1ccccc1O,23.1µM*,?,?,?,44.8,-23.8%
CCN(C(=O)Cn1nc2c3cc(F)ccc3n(Cc3cccc(C)c3)cc-2c1=O)c1cccc(C)c1,.,-1.2%,-5.3%,.,.,.
COc1ccc(S(=O)(=O)Nc2cc3c(cc2NCc2ccccc2)n(C)c(=O)n3C)cc1,.,?,8.2µM*,.,.,.
O=c1cc(CN2CCOCC2)c2cc(Cl)ccc2o1,5.2%,13.3%,9.2%,6.1%,-13.0,?
S=C(NCCc1ccccc1)N1CCN(Cc2ccccc2)CC1,-1.6%,?,29.1µM*,-14.8%,-2.9,?
CC1CCCN(c2nc3c(c(=O)n(C)c(=O)n3C)n2Cc2ccccc2)C1 (stereo not given),24.2%,23.1µM*,?,11.7%,72.1,?
O=C(NCc1cccnc1)c1cc(C2CCCN(S(=O)(=O)c3cccs3)C2)on1 (stereo not given),14.5%,-23.3%,-29.4%,9.1%,4.4,.
